Results: PubChem BioAssay AID686970 (National Center for Advancing Translational Sciences (NCATS), 2013)
Out of some 360,000 compounds screened, about 6,000 (1.7%) were called active. Where a call stands in place of a potency, no number is given. Another 8% or so got no clear call; they are omitted. Calls follow the shape of the dose curve; as a rule, active = well fitted cell-killing curve with a large enough effect; inconclusive = small, poorly fitted or top-dose-only effect, or effect the other way; inactive = flat fitted curve, though single readings scatter. The full list was thinned out, with actives kept by preference.

Test: qHTS for induction of synthetic lethality in tumor cells producing 2HG: qHTS for the HT-1080-NT fibrosarcoma cell line;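 also: NT is the 2HG producing partner of a matched IDH1 knockdown line; nearly all actives have a fitted effect of over 55% in size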
Details: HT-1080-NT fibrosarcoma viability, CellTiter-Glo ATP luminescence, 48 h; series mostly up to 46.1 µM
Procedure, shortened: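 HT-1080-NT fibrosarcoma cells (2HG-overproducing), 750 cells/well in RPMI with 5% FBS, dosed after 2 h and incubated 48 h at 37C. CellTiter-Glo luminescence normalized to DMSO and no-cell wells; concentration-response curves fitted and classed.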
Potency is read from the fitted curve at half-maximal effect.

**Q.** Which Potency does the source give for `CN1OC[C@@H]2CN(C(=O)c3ccc(-c4ccccc4)cc3)[C@H](c3ccc(-c4cccc(F)c4)cc3)C[C@@H]21` here?
**A.** The Potency was “inactive”.

**Q.** For `Fc1cnc(N2CCOCC2)nc1NCc1ccccc1`, which Potency is on record?
**A.** Its Potency is “inactive”.

**Q.** With `NS(=O)(=O)c1ccc(NC(=O)CSc2nnc3c(n2)[nH]c2ccccc23)cc1` as the compound, how does the Potency read?
**A.** Its Potency is “inactive”.

**Q.** Which Potency does the source give for `Clc1ccccc1Nc1nc(NCc2cccs2)nc2ccsc12` here?
**A.** Its Potency is “inactive”.

**Q.** With `CCCNC(=O)C1(C)CCN1C(=O)C1(c2ccccc2)CC1` (configuration not stated) as the compound, how does the Potency read?
**A.** Its Potency is “inactive”.

**Q.** For `COc1ccc2c(c1OC)C(=O)OC2Nc1nc(-c2ccccc2)cs1` (configuration not stated), which Potency is on record?
**A.** The Potency was 18.4 µM (active).

**Q.** With `COCCCn1c(=O)/c(=C/c2ccccc2OC(C)C)s/c1=C(\C#N)C(=O)Nc1ccc(C(=O)O)cc1` as the compound, how does the Potency read?
**A.** The Potency was “inactive”.

**Q.** With `CCCC(O)(CCC)C(=O)NN(C(=O)CCl)c1cccc(C)c1` as the compound, how does the Potency read?
**A.** The Potency was 6.51 µM (active).

**Q.** For `O=C(/C(=C/c1cccc(Cl)c1)c1nc2ccccc2[nH]1)c1ccccc1`, which Potency is on record?
**A.** The Potency was 5.17 µM (active).

**Q.** For `Cc1sc2nc(-c3ccccc3F)oc(=O)c2c1C`, which Potency is on record?
**A.** Its Potency is “inactive”.

**Q.** For `COc1ccc(C(=O)OCC(=O)Nc2cccc(C(C)=O)c2)cc1OC`, which Potency is on record?
**A.** The Potency was “inactive”.

**Q.** Which Potency does the source give for `CC(=O)Nc1ccc(NC(=O)CCCNC(=O)c2ccc(Cl)cc2)cc1` here?
**A.** The Potency was “inactive”.

**Q.** For `COc1ccccc1N1CC(C(=O)Nc2ccc(S(=O)(=O)N3CCOCC3)cc2)CC1=O` (configuration not stated), which Potency is on record?
**A.** The Potency was “inactive”.

**Q.** Which Potency does the source give for `CN1CCN(CCCCOc2cccc3ccccc23)CC1` here?
**A.** The Potency was “inactive”.

**Q.** For `COc1ccccc1-n1c(SCC(=O)Nc2ccc(Cl)cc2)nc(O)c(Cc2ccccc2)c1=O`, which Potency is on record?
**A.** Its Potency is “inactive”.

**Q.** With `COc1ccc(C(=O)N/N=C2\CCS(=O)(=O)c3ccc(F)cc32)cc1OC` as the compound, how does the Potency read?
**A.** Its Potency is 20.6 µM (active).

**Q.** For `COc1cccc(CNC(=O)c2n[nH]c3ccccc23)c1`, which Potency is on record?
**A.** The Potency was “inactive”.

**Q.** With `CC1=C(C(=O)N(C(C)C)C(C)C)CC(CC(=O)NCC2CCCCC2)C(=O)N1Cc1ccccc1` (configuration not stated) as the compound, how does the Potency read?
**A.** The Potency was “inactive”.

**Q.** With `COc1ccc(NC(=O)C2Cc3c(-c4ccc5c(c4)OCO5)ccnc3O2)cn1` (configuration not stated) as the compound, how does the Potency read?
**A.** The Potency was 5.8 µM (active).

**Q.** With `COc1ccc(-c2nc3cnccn3c2NC2CCCCC2)cc1-c1cccc(Cl)c1` as the compound, how does the Potency read?
**A.** The Potency was 18.4 µM (active).

**Q.** For `COCCCN1C(=O)C(CC(=O)NCc2cccs2)CC(C(=O)N2CCOCC2)=C1C` (configuration not stated), which Potency is on record?
**A.** Its Potency is “inactive”.

**Q.** With `Cc1c(C(=O)NCc2ccc(C#N)cc2)sc(=O)n1Cc1ccc(C(=O)N(C)C)cc1` as the compound, how does the Potency read?
**A.** Its Potency is “inactive”.

**Q.** With `COc1ccc(-c2cc(NC=O)c3ncc(-c4cccc(C(=O)N(C)C)c4)n3c2)c(OC)c1` as the compound, how does the Potency read?
**A.** Its Potency is “inactive”.

**Q.** For `CC(NC(=O)c1ccccc1F)c1cccc2ccccc12` (configuration not stated), which Potency is on record?
**A.** Its Potency is “inactive”.

**Q.** Which Potency does the source give for `COc1cc2c(=O)n(C)c3ccccc3c2cc1OC` here?
**A.** The Potency was “inactive”.

**Q.** For `CN(NS(=O)(=O)c1cccs1)c1ncc(C(F)(F)F)cc1Cl`, which Potency is on record?
**A.** The Potency was “inactive”.

**Q.** With `O=c1[nH]c(N2CCN(Cc3ccc4c(c3)OCO4)CC2)nc2c1CCCC2` as the compound, how does the Potency read?
**A.** Its Potency is “inactive”.
